HCV inh – qHTS Assay for Inhibitors of Hepatitis C Virus (HCV) | AID 651820, 2012 | Potency, µM (series often up to 41.8 µM), inactives show at the top dose activity change, negative = inhibition, actives largely listed as inhibitors | actives 3.4% (n = 340,000) | Huh7.5.1 HCVcc-Cre infection, luciferase reporter, 44 h; also: potency is read from the fitted curve at half-maximal effect
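Seed cells (1,000/well) for 4 h; treat with compound and infect with HCVcc-Cre, moi about 0.5. Incubate 44 h, then detect luciferase activity.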
Pf growth 96h – Primary qHTS for delayed death inhibitors of the malarial parasite plastid, 96 hour incubation | AID 504834, 2011 | Potency, µM (titrated, usually from 28.7 µM), inactives show at the top dose activity change, negative = inhibition, usual class: inhibitors | P. falciparum luciferase reporter growth, 96 h | actives 6.9% (n = 320,000); also: potency is read from the fitted curve at half-maximal effect
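Two parasite generations (96 h, 37 C, 5% CO2) of compound exposure in infected erythrocytes (0.05% parasitemia, 2% hematocrit). Luciferase-reporter P. falciparum; decreased luminescence indicates inhibited growth, aimed at apicoplast-acting delayed death.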
MARV entry inh – qHTS for inhibitors of binding or entry into cells for Marburg Virus | Marburg virus pseudotyped entry inhibition, cell reporter | AID 540276, 2011 | Potency, µM (highest dose often 37.8 µM), inactives show top-dose activity change, negative = inhibition, usual class: inhibitors | actives 1.8% (n = 300,000); calls by dose curve; tested in HEK293 cells; also: potency is read from the fitted curve at half-maximal effect
LASV entry inh – qHTS for Inhibitors of binding or entry into cells for Lassa Virus. Lassa virus pseudotype entry inhibition, cell reporter. Potency, µM (doses to about 37.9 µM), for the others: at the highest dose activity change, negative = inhibition, hits mostly inhibitors. actives 1.2% (n = 300,000). AID 540256, 2011; calls by dose curve; tested in HEK293 cells; also: potency is read from the fitted curve at half-maximal effect; nearly all actives have a fitted effect of over 50% in size
Pf growth 48h – Primary qHTS for delayed death inhibitors of the malarial parasite plastid, 48 hour incubation | Potency, µM (top dose mostly 28.7 µM), for inactives: at the top dose activity change, negative = inhibition, hits mostly inhibitors | AID 504832, 2011 | actives 5.9% (n = 310,000) | P. falciparum luciferase growth in erythrocytes, 48 h; also: potency is read from the fitted curve at half-maximal effect
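Cell-based growth assay: transgenic P. falciparum expressing firefly luciferase, cultured in red cells within RPMI 1640 containing 0.5% w/v Albumax, 24 mM bicarbonate and gentamycin. A drop in luciferase activity indicates inhibition.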
HCMV inh – qHTS Assay for inhibitors of the human cytomegalovirus (HCMV) | HFF cells, HCMV-luciferase reporter, 72 h; stronger effect = lower value | activity change, negative = inhibition, % at 57.5 µM | actives 4.5% (n = 410,000) | AID 1259415, 2018; in the data active = activity change below about -60%; inconclusive = no clear call, values can overlap the other calls; inactive = above about -39%
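Cell-based, HFFs, 1000 cells/well, 16 h 37C; cpds in DMSO + HCMV-luc, MOI 1 PFU/cell; 72 h 37C; OneGlo luminescence after 5 min RT; norm. to buffer vs Salinomycin 10uM.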
The depositor's hits bear a star; [ ] = remark or other dose. Rows were chosen to be rich in hits. Some 14% of all compounds tested hit in one or more screens of this group. Unless noted, calls follow the shape of the dose curve; as a rule, active = well fitted inhibition curve with a large enough effect; inconclusive = small, poorly fitted or top-dose-only effect, or another doubt; inactive = no such curve, though single readings can be large or run the other way. % is scaled to controls: 0 for no effect and ±100 for the full control effect.

For CC(NC(=O)C(C)N1CCN(S(=O)(=O)c2ccccc2)CC1)c1ccccc1 (stereo not drawn) the results were HCV inh -20.1%, Pf growth 96h inconclusive, MARV entry inh 25.1%, LASV entry inh -2.4%, Pf growth 48h -32.2% and HCMV inh -8.8.
`CCN(CC)CCNC(=O)CSc1nc2nc(C)c(Cc3ccccc3)c(C)n2n1` gave MARV entry inh inconclusive, LASV entry inh 7.3%[46.1 µM] and HCMV inh -2.6.
CCc1ccc(OCC(=O)Nc2ncc3c(n2)CC(C)(C)CC3=O)cc1 was read as HCV inh -9.5%, Pf growth 96h 3.29µM*, MARV entry inh 11.0%, LASV entry inh 17.3%, Pf growth 48h 8.5% and HCMV inh 4.0.
CNC(=S)Nc1ccc(C23CC4CC(CC(C4)C2)C3)cc1 was read as HCV inh inconclusive, Pf growth 96h 35.6%, MARV entry inh inconclusive, LASV entry inh inconclusive, Pf growth 48h 3.1% and HCMV inh -98.3*.
Screening Cc1cccc(C(=O)Oc2c(Br)cc(Br)cc2/C=N/NC(=O)c2ccncc2)c1 returned HCV inh 0.4%, Pf growth 96h 19.4%, MARV entry inh inconclusive, LASV entry inh 3.5%, Pf growth 48h 10.3% and HCMV inh -71.1*.
Screening Cc1c(C(=O)OCCOc2ccccc2)[nH]c2c1C(=O)CC(c1ccccc1Cl)C2 (stereo not drawn) returned MARV entry inh inconclusive, LASV entry inh -11.6%[46.1 µM] and HCMV inh -85.6*.
For O=C(N/N=C/c1cccs1)c1cccc(NC(=O)c2ccc(Cl)cc2)c1 the results were HCV inh 1.0%, Pf growth 96h inconclusive, MARV entry inh 4.2%, LASV entry inh inconclusive, Pf growth 48h -21.3% and HCMV inh -97.1*.
For CCC(CC)NC(=O)c1ccccc1Oc1ccccc1 the results were HCV inh -8.5%, Pf growth 96h inconclusive, MARV entry inh -28.3%, LASV entry inh 2.9% and HCMV inh 3.7.
`O=C(COc1ccccc1Cl)N1CCCC(N2CCN(c3ccc(F)cc3)CC2)C1` (stereo not drawn) gave HCV inh inconclusive, Pf growth 96h 8.28µM*, Pf growth 48h 11.7µM* and HCMV inh inconclusive.
`C[C@H](CO)N1C[C@H](C)[C@@H](CN(C)C(=O)Nc2ccc(C(F)(F)F)cc2)Oc2c(NS(=O)(=O)c3cn(C)cn3)cccc2C1=O` gave HCV inh 2.82µM* and HCMV inh -10.1.
For CCCCn1nnnc1C1(C)CCC(=O)N1CCOC (stereo not drawn) the results were HCMV inh -0.5.
For CCn1c(SCC(=O)Nc2ccc(F)cc2)nc2ccccc2c1=O the results were HCV inh -19.0%, Pf growth 96h inconclusive and HCMV inh -69.1*.
For CC(NC(=O)Nc1ccccc1C(F)(F)F)c1c(-n2cccc2)sc2c1CCCC2 (stereo not drawn) the results were MARV entry inh -22.7%[46.1 µM], LASV entry inh 5.1%[46.1 µM] and HCMV inh -3.9.
Screening C=C(C)c1cccc(C(C)(C)NC(=O)Nc2ccc(C(N)=O)cc2)c1 returned HCV inh -17.6%, Pf growth 96h 35.4%, MARV entry inh inconclusive, LASV entry inh 0.0%[46.1 µM], Pf growth 48h -12.2% and HCMV inh -67.4*.
`CCOC(=O)[C@H]1[C@H]2COc3ccc(OC)cc3[C@@H]2N2C(=O)CN(Cc3ccc(C)cc3)C(=O)[C@@]12C` gave HCV inh 11.8%, Pf growth 96h 3.7µM*, Pf growth 48h 10.4µM* and HCMV inh 2.6.
For COc1cc2c(cc1NC(=O)/C=C/c1ccc([N+](=O)[O-])cc1)oc1ccccc12 the results were HCV inh -27.5%, Pf growth 96h 28.9%, MARV entry inh 1.3%, LASV entry inh -1.5%, Pf growth 48h 31.4% and HCMV inh -23.0.
Screening Cc1cc(C)cc(NC(=O)C2CCCN2S(=O)(=O)c2cccc3nsnc23)c1 (stereo not drawn) returned MARV entry inh inconclusive, LASV entry inh -0.2%[46.1 µM] and HCMV inh -5.7.

Screening results from PubChem BioAssay.
